From PubChem
Hits are enriched below; roughly 10% of the tested compounds scored in any of these assays.
SARS PLpro yeast: qHTS of Yeast-based Assay for SARS-CoV PLP. 0.19% of 330,000 active. AID 485353, 2010. S. cerevisiae expressing SARS-CoV PLpro, growth rescue. Potency, µM (titrated, usually from 32.9 µM), usual class: activators; calls by dose curve; note: nearly all actives have a fitted effect of over 55% in size
NS1 function inh: qHTS Assay for Inhibitors of Influenza NS1 Protein Function | Potency, µM (highest dose often 46.1 µM) | 0.4% of 270,000 active; calls by dose curve; note: actives are rising curves; nearly all actives have a fitted effect of over 50% in size
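OD600 was taken as the measure of yeast growth restored by compound in an NS1-expressing S. cerevisiae strain. Cells had been washed out of glucose medium and diluted 1:100 into galactose -URA medium, pH 6.0.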
Pf growth 96h: Primary qHTS for delayed death inhibitors of the malarial parasite plastid, 96 hour incubation; Potency, µM (doses to about 28.7 µM), hits mostly inhibitors; AID 504834, 2011; 6.9% of 320,000 active; P. falciparum luciferase reporter growth, 96 h
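Luminescence readout: decreased luciferase signal marks inhibited growth of reporter-expressing P. falciparum in infected red cells (2% hematocrit, 0.05% parasitemia final), exposed to compound two generations (96 h, 37 C, 5% CO2).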
Pf growth 48h: Primary qHTS for delayed death inhibitors of the malarial parasite plastid, 48 hour incubation; P. falciparum luciferase growth in erythrocytes, 48 h; Potency, µM (series often up to 28.7 µM), most hits filed as inhibitors; 5.9% of 310,000 active
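A one-generation exposure of luciferase-tagged malaria parasites in RPMI 1640/Albumax erythrocyte culture, 37 C and 5% CO2. Inhibition is inferred from decreased luminescence after adding detection reagent.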
Of the large screens only hits and unclear results are named; the others gave an inactive call. Unless noted, calls come from the whole dose curve; as a rule, active = well fitted inhibition curve with a large enough effect; inconclusive = small, poorly fitted or top-dose-only effect, or another doubt; inactive = no such curve, though single readings can be large or run the other way.

CCCCOC(=O)c1ccc(NC(=O)c2c(Cl)ccc(Cl)c2OC)cc1	Pf growth 96h 5.2µM
Cc1nc2ccccc2c(=O)n1NC(=O)c1ccc(C(C)(C)C)cc1	Pf growth 96h inconclusive
COc1cc(NC(=O)C2CCCN(S(=O)(=O)c3ccc4c(c3)CCCN4C(C)=O)C2)cc(OC)c1 (stereo not drawn)	Pf growth 48h inconclusive
CC(=O)n1cc([C@H]2C=C(C(=O)N3CCN(Cc4ccc5c(c4)OCO5)CC3)O[C@@H](OCc3ccc(CO)cc3)C2)c2ccccc21	Pf growth 96h 3.3µM, Pf growth 48h 4.7µM
COc1ccc(CCn2nnnc2C(C(C)C)N2CCN(c3ncccn3)CC2)cc1OC (stereo not drawn)	Pf growth 96h inconclusive, Pf growth 48h 9.3µM
CCc1ccccc1N(C(=O)c1snc(C(N)=O)c1N)C(C(=O)NCC1CCCO1)c1ccc(N(C)C)cc1 (stereo not drawn)	Pf growth 48h inconclusive
C/C(=N\NC(=O)C1(C)CC1(Br)Br)c1ccc(NC(=O)c2ccc(C)o2)cc1 (stereo not drawn)	Pf growth 96h 9.28µM, Pf growth 48h inconclusive
Cc1cccc(C)c1NC(=O)CN(C)C(=O)C1CC1C (stereo not drawn)	none (no result: NS1 function inh)
O=C(Cc1ccccc1)NCc1ccc2c(c1)OCO2	Pf growth 96h 10µM (no result: Pf growth 48h)
COc1ccc2c(c1)c(C(O)CN1CCC(Cc3ccccc3)CC1)c(C)n2C (stereo not drawn)	Pf growth 96h 10µM, Pf growth 48h 13µM
Cc1ccc(N2C(=O)CSC2c2cccs2)cc1 (stereo not drawn)	Pf growth 96h 0.17µM
CCN(CC)c1ccc(S(=O)(=O)N2CCOCC2)cc1NC(=O)CN1CCN(Cc2ccccc2)CC1	Pf growth 96h 10.4µM, Pf growth 48h inconclusive
CCC(CC)C(=O)Nc1c(C(=O)N2CCN(c3ccccc3)CC2)oc2ccccc12	Pf growth 48h 10µM
N#CCSc1ccccc1NC(=O)CN1C(=O)C2CC=CCC2C1=O (stereo not drawn)	none (no result: NS1 function inh)
Cc1c(Cl)c([N+](=O)[O-])nn1CCCC(=O)Nc1cccc(Cl)c1Cl	Pf growth 96h inconclusive
O=C1CC(=C2c3ccccc3-c3ccccc32)C(=O)N1CCCCN1CCN(c2ccccc2)CC1	NS1 function inh inconclusive, Pf growth 96h 6.6µM, Pf growth 48h 4.1µM
CCCN(CC(=O)Nc1ccccc1C)C(=O)C1CCN(C(=O)Nc2ccccc2)CC1	Pf growth 96h inconclusive (no result: NS1 function inh)
CC(=O)Oc1c(C)c(C)c2c(c1C)CC[C@@](C)(CCC[C@H](C)CCC[C@H](C)CCCC(C)C)O2	none (no result: SARS PLpro yeast, NS1 function inh)
CCCN(C(=O)CSc1cc(-c2ccccc2)c2ccc(OC)cc2n1)C1CCS(=O)(=O)C1 (stereo not drawn)	Pf growth 96h 9.3µM, Pf growth 48h inconclusive
C=CCNC(=O)/C(C#N)=C/c1c(N2CCN(c3ccc(OC)cc3)CC2)nc2c(C)cccn2c1=O	Pf growth 96h inconclusive, Pf growth 48h 13µM
CCN1C(=NCCc2ccccn2)N[C@@H](c2cccc(C(F)(F)F)c2)C(C(=O)OC)=C1C	Pf growth 48h inconclusive
Cc1ccc2nc(C)c3c(c2c1)OC(C(C)(Cl)Br)C3 (stereo not drawn)	Pf growth 96h inconclusive, Pf growth 48h 13µM
COc1ccc(-c2cc(CNC(=O)CCl)on2)cc1	Pf growth 96h 1.5µM, Pf growth 48h 2.9µM
CCN1CCN(Cc2ccc(NC(=O)c3ccc(C)c(NC(=O)c4csc(-c5ccncc5)n4)c3)cc2C(F)(F)F)CC1	Pf growth 96h 0.93µM, Pf growth 48h 1.7µM
N#CCc1nc2ccc(S(=O)(=O)N3CCOCC3)cc2s1	Pf growth 96h 13µM, Pf growth 48h 15µM
CCOc1ccc2[nH]c(=O)c(CN(Cc3ccco3)C(CC)c3nnnn3Cc3ccccc3)cc2c1 (stereo not drawn)	Pf growth 96h inconclusive, Pf growth 48h 5.9µM
CN1CCN(S(=O)(=O)c2cccc(C#N)c2)C(c2ccccc2)C1 (stereo not drawn)	none (no result: NS1 function inh)
O=C(Nc1cccc(S(=O)(=O)N2CCOCC2)c1)[C@@H]1CCCN1S(=O)(=O)c1ccc(Cl)cc1	Pf growth 96h 1.85µM, Pf growth 48h inconclusive
O=[N+]([O-])c1cccc(-c2nn(-c3ccccc3)cc2CO)c1	Pf growth 96h 0.47µM
CNC[C@@H](Cc1ccccc1)NC[C@@H](CC1CCCCC1)NCCCc1ccccc1	Pf growth 96h inconclusive, Pf growth 48h inconclusive
Cc1c(C(=O)NCCN(C)C)oc2ccc(S(=O)(=O)N3CCC4(CC3)OCCO4)cc12	none
O=S(=O)(c1ccc(NC(=S)N/N=C/c2ccc(Oc3ccccc3)cc2)cc1)N1CCOCC1	none
C[n+]1cccc(C2C(C#N)=C(N)Oc3c2ccc2ccccc32)c1 (stereo not drawn)	Pf growth 96h inconclusive, Pf growth 48h 0.294µM
O=C(NCCNC(=O)c1cc(Cl)ccc1Cl)c1ccco1	none
CCCCCC(=O)Nc1nc(C)c(-c2csc(Nc3ccccc3OC)n2)s1	NS1 function inh inconclusive, Pf growth 96h 2.94µM, Pf growth 48h inconclusive
CC(=O)NC(=S)Nc1cccc2ccc(C)nc12	Pf growth 96h inconclusive
O=C1CCc2cc(NS(=O)(=O)c3ccc([N+](=O)[O-])cc3)cc3c2N1CCC3	Pf growth 48h inconclusive (no result: NS1 function inh)
O=C(N/N=C/c1cc(Br)c(Br)o1)c1cccnc1	Pf growth 96h 13µM
CCOC(=O)c1nnn(-c2nonc2N)c1-c1ccc(OC)cc1	Pf growth 96h inconclusive, Pf growth 48h 2.1µM
CCOc1ccc(N(CC(=O)N2CCc3ccccc32)S(=O)(=O)c2c(C)noc2C)cc1	none (no result: Pf growth 48h)
Cc1c(C(=O)Nc2ccc(F)cc2)oc2ccc(S(=O)(=O)N3CC(C)CC(C)C3)cc12 (stereo not drawn)	Pf growth 48h 10.4µM (no result: Pf growth 96h)
COc1ccccc1N1CCN(C(c2cc3ccc(C)cc3[nH]c2=O)c2nnnn2C2CCCC2)CC1 (stereo not drawn)	Pf growth 48h 1.9µM
COc1ccc(NC(=O)C2CCCN(S(=O)(=O)c3ccc4c(c3)CCCN4C(C)=O)C2)cc1 (stereo not drawn)	Pf growth 48h 11.7µM
CCC(=O)NC(c1ccc(OC)cc1)c1c(O)ccc2ccccc12 (stereo not drawn)	Pf growth 48h inconclusive
CCOc1ccc2nc(NC3=NC(c4ccc(OC)cc4)CC(=O)N3)nc(C)c2c1 (stereo not drawn)	NS1 function inh inconclusive, Pf growth 96h 10.4µM, Pf growth 48h inconclusive
CN(C)N(C(=O)c1cc(-c2cccs2)nn1-c1ccccc1)C1CCS(=O)(=O)C1 (stereo not drawn)	Pf growth 96h 5.2µM, Pf growth 48h inconclusive (no result: NS1 function inh)
Cc1cccc(NC(=O)Nc2cnccn2)c1C	Pf growth 96h inconclusive
Cn1c(=O)cc(OCCCC(=O)NCc2ccco2)c2ccccc21	Pf growth 96h 12µM
COC(=O)C(C)Sc1nnc2n(-c3cccc(C)c3)c(=O)c3c4c(sc3n12)CCCC4 (stereo not drawn)	Pf growth 96h 12µM, Pf growth 48h 10µM
